In the library only some 4.5% were active in any assay of this set; here they are far more common.
Beta cell apopt = blocks beta cell apoptosis; actives 0.8% (n = 300,000); protection from apoptosis, % (no concentration beside the values); INS-1E cytokine-induced death, ATP luminescence, 48 h; percent of positive-control rescue, neutral wells zero;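 active = Every replicate reaches about 75%, or at least half do and their mean reaches it too, limit read from the data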;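 also: higher means more ATP so stronger rescue from cytokine killing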
697 NFkB inh = lowers PMA/ionomycin-induced NF-kB signal in 697 B cells; 697 B-cell NF-kB luciferase reporter, 16 h; inhibition, % at 4 µM; actives 0.33% (n = 330,000); in the data active = inhibition above about 35%
CSC inhib = cancer stem cell inhibition; AID 2717; inhibition, % at 7.5 µM; cancer stem cell-like cells viability, luminescence; actives 1.1% (n = 300,000); in the data active = inhibition above about 75%; tested in HMLE shEcad cells
Gli-Sufu antag = Gli-Sufu pathway antagonism. Sufu-KO-LIGHT fibroblasts, Gli luciferase reporter luminescence. inhibition, % at 5 µM. actives 0.74% (n = 340,000);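 active = inhibition above about 55%, limit read from the data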
Jurkat NFkB inh = lowers PMA/ionomycin-induced NF-kB signal in Jurkat cells | PMA/ionomycin-induced NF-kB luciferase reporter, luminescence | inhibition, % at 4 µM | actives 0.53% (n = 330,000); in the data active = inhibition above about 50%
Mdm2-MdmX inh = inhibitors of human Mdm2/MdmX interaction. O15151+Q00987. SaOS-2 split-luciferase Mdm2/MdmX complementation, luminescence. inhibition, % at 8 µM. actives 3% (n = 330,000). AID 485346;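 active = inhibition of at least 50% at 8 µM in the primary screen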
A number is an active result; . = inactive; / = no result given.

SMILES | Beta cell apopt | 697 NFkB inh | CSC inhib | Gli-Sufu antag | Jurkat NFkB inh | Mdm2-MdmX inh
Cc1cc(=O)[nH]c(NN=Cc2cc(Br)ccc2O)n1 | / | / | / | 76.2 | / | /
Cc1nn(CCc2nn[nH]n2)c2nc(-c3ccc(C4CCCCC4)cc3)cc(C(F)(F)F)c12 | . | . | 110 | . | . | .
COC(=O)C1=CN(c2ccc(F)cc2)C=C(C(=O)OC)C1c1ccc(O)cc1 | . | . | . | . | . | .
CCn1c(SCC(=O)N2CCCc3ccccc32)nc2c1c(=O)n(C)c(=O)n2C | . | . | . | . | . | .
O=C(N=Nc1c(O)n(Cc2ccccc2)c2ccccc12)c1ccc(O)cc1 | . | . | . | . | . | .
Cc1cccc(C(=O)O/N=C/c2c(N3CCOCC3)n(C)c3ccccc23)c1 | 97 | . | . | / | . | .
O=C(N/N=C/c1ccccc1)c1c(O)c2ccccc2[nH]c1=O | 123.7 | . | . | . | . | .
Cc1cc(-c2ccc(C)c(S(=O)(=O)NCc3cccc(Br)c3)c2)on1 | . | . | . | . | . | .
COc1ccc(CN2CCN(Cc3c[nH]c4ccccc34)CC2)cc1 | . | . | . | . | . | .
NS(=O)(=O)c1ccc(N/N=C/c2cn(-c3ccccc3)nc2-c2cccs2)cc1 | . | . | 81 | . | . | .
Cc1cc(N2O[C@H]3C=C[C@@H]2C3)no1 | / | . | / | . | / | .
Cc1cc(S(=O)(=O)N2CCCCC2CCNC(=O)C(=O)NC2CC2)ccc1F (centres undefined) | / | . | . | . | . | .
O=C(NCCOCCOCCNC(=O)c1cccnc1)c1cccnc1 | 120 | . | . | . | . | .
Cc1[nH]c2ccccc2c1/C=N/Nc1ccccc1[N+](=O)[O-] | . | . | 77 | . | . | .
COc1ccc(C)cc1NC(=O)CSc1nnc(COc2ccc(Cl)cc2)n1Cc1ccco1 | . | . | 79 | . | . | .
Cc1cc(C(=O)NNC(=O)[C@H](C)NC(=O)c2ccc(Br)cc2)c(C)o1 | . | . | . | . | . | .
O=C(NCCN1CCCC1)c1ccc2c(c1)N(Cc1cccc(Cl)c1)C(=O)c1ccccc1S2(=O)=O | . | . | 107 | . | . | .
O=C(Nc1ccn(Cc2ccccc2F)n1)c1ccc(COc2ccccc2Cl)cc1 | . | . | 139 | . | . | .
O=C(CN1c2ccccc2Sc2ccccc21)NNC(=O)Nc1ccc(Cl)c(Cl)c1 | / | . | 101 | . | . | .
COc1ccc(OCC(=O)N(Cc2ccc(C)o2)C2CCS(=O)(=O)C2)cc1 (centres undefined) | . | . | . | . | . | .
Cc1ccc(-c2csc3ncnc(NS(=O)(=O)c4ccc(Cl)cc4)c23)cc1 | . | . | 82 | . | . | .
O=S(=O)(Nc1ccc(O)c(Sc2nc3ccccc3s2)c1)c1cccc2ccccc12 | . | . | 80.6 | . | . | .
CN(c1ccccc1)c1nc(N2CCCC2)nc(-n2ccnc2)n1 | . | . | . | . | . | .
COc1ccc(/C=N/NC(=O)c2ccc(N3CCCC3=O)cc2)cc1 | . | . | . | . | . | .
Cc1cccc(-c2nc(C#N)c(NC3CCCCC3)o2)c1 | . | . | 99 | . | . | .
SMILES | Beta cell apopt | 697 NFkB inh | CSC inhib | Gli-Sufu antag | Jurkat NFkB inh | Mdm2-MdmX inh
O=C(CCNC(=O)c1ccccc1)Nc1ccc(Cl)c(S(=O)(=O)N2CCCCC2)c1 | . | . | . | . | . | .
COc1ccc(C(C(=O)NC2CCCCC2)N(C(=O)CCl)c2cccc(Cl)c2)cc1 (centres undefined) | 99.0 | / | 109.0 | / | / | /
Cc1ccc(CNC(=O)C2CCC(CNS(=O)(=O)c3cccs3)CC2)cc1 (centres undefined) | . | . | . | . | . | .
Cn1c(Sc2ccccc2Cl)c(C=O)c2ccccc21 | . | . | . | . | . | .
Cc1ccc(S(=O)(=O)N2CCN(C(=O)COC(=O)COc3ccc(Cl)cc3)CC2)c(C)c1 | / | / | / | . | / | /
COc1cc(/C=C/c2ccc3cccc(OC)c3n2)c(OC(C)=O)c([N+](=O)[O-])c1 | . | . | 78 | . | . | .
Cc1cc(Br)ccc1NC(=O)CN1CCN(c2ccccn2)CC1 | . | . | . | . | . | .
N/C(=N\OC(=O)COc1ccccc1)c1cccnc1 | . | . | . | . | . | .
Cc1ccc(SCC(=O)NC(=O)NCCC(C)C)c(C)c1 | . | . | . | . | . | .

Screening data deposited in PubChem BioAssay by several laboratories.
